From PubChem BioAssay (EPA / NIEHS) come the findings set out here.

As usually defined, the AC50 is the concentration at which the activity in the assay is half-maximal.

Read-out in assay [1]: TIMP metallopeptidase inhibitor 1 (TIMP1), TIMP1 (gene 7076)
Put plainly: BSK_hDFCGF_TIMP1: BioMAP Diversity Plus: hDFCGF Assay for TIMP metallopeptidase inhibitor 1 (TIMP1) Biomarker Activity (AID 2283062). Conditions: primary human foreskin fibroblasts; actives raise or lower the signal. An outline of the steps: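 Bidirectional curve fitting against DMSO baseline yielded this endpoint, based on ELISA detection of TIMP-1 in primary human foreskin fibroblasts exposed to compound for 24 h.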

Read-out in assay [2]: Monokine induced gamma interferon (MIG), CXCL9 (gene 4283)
Put plainly: BSK_hDFCGF_MIG: BioMAP Diversity Plus: hDFCGF Assay for Monokine induced gamma interferon (MIG) Biomarker Activity (AID 2283063). Conditions: primary human foreskin fibroblasts; actives raise or lower the signal. The gist of the method:
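Endpoint derived by bidirectional fitting relative to DMSO; MIG quantified via ELISA in primary human foreskin fibroblasts harvested 24 h after dosing.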

Read-out in assay [3]: Vascular cell adhesion molecule 1 (VCAM1), VCAM1 (gene 7412)
Kind of assay: BSK_hDFCGF_VCAM1: BioMAP Diversity Plus: hDFCGF Assay for Vascular cell adhesion molecule 1 (VCAM1) Biomarker Activity (AID 2283065). Conditions: primary human foreskin fibroblasts; actives raise or lower the signal. The gist of the method:
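Measured after 24 h chemical treatment of primary human skin fibroblasts, VCAM-1 was detected by ELISA and concentration-response analysed in both directions versus DMSO vehicle.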

Read-out in assay [4]: Plasminogen activator inhibitor-1 (PAI1), SERPINE1 (gene 5054)
Put plainly: BSK_hDFCGF_PAI1: BioMAP Diversity Plus: hDFCGF Assay for Plasminogen activator inhibitor-1 (PAI1) Biomarker Activity (AID 2283066). The conditions noted are these: primary human foreskin fibroblasts; actives raise or lower the signal. An outline of the steps: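 PAI-1 levels in human dermal foreskin fibroblasts were quantified by ELISA 24 h after dosing, with gain or loss analysed against DMSO. Overt cytotoxicity was checked by sulforhodamine B total-protein staining in parallel cultures.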

Read-out in assay [5]: Intercellular Adhesion Molecule 1 (ICAM1), ICAM1 (gene 3383)
Put plainly: BSK_KF3CT_ICAM1: BioMAP Diversity Plus: KF3CT Assay for Intercellular Adhesion Molecule 1 (ICAM1) Biomarker Activity (AID 2283067). The conditions noted are these: primary human keratinocytes with fibroblasts; actives raise or lower the signal. An outline of the steps:
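Bidirectional curve fitting against a DMSO baseline was applied to ICAM-1 ELISA signal from primary human skin co-cultures harvested 24 h after treatment, with SRB staining of parallel wells for overt cytotoxicity.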

Read-out in assay [6]: Interferon-gamma inducible Protein 10 (IP10), CXCL10 (gene 3627)
Put plainly: BSK_KF3CT_IP10: BioMAP Diversity Plus: KF3CT Assay for Interferon-gamma inducible Protein 10 (IP10) Biomarker Activity (AID 2283068). The conditions noted are these: primary human keratinocytes with fibroblasts; actives raise or lower the signal. The gist of the method: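 In a primary skin co-culture of keratinocytes and fibroblasts, IP-10 is quantified by ELISA at 24 h after dosing. SRB staining of parallel wells monitors overt toxicity. Curves are fitted both directions against DMSO.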

Read-out in assay [7]: Interleukin-1 alpha (IL1a), IL1A (gene 3552)
Put plainly: BSK_KF3CT_IL1a: BioMAP Diversity Plus: KF3CT Assay for Interleukin-1 alpha (IL1a) Biomarker Activity (AID 2283070). The conditions noted are these: primary human keratinocytes with fibroblasts; actives raise or lower the signal. The gist of the method: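 Primary skin co-culture (keratinocytes, foreskin fibroblasts), 24 h exposure; ELISA for IL-1a; bidirectional curve fit vs DMSO.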

Read-out in assay [8]: TIMP metallopeptidase inhibitor 2 (TIMP2), TIMP2 (gene 7077)
Put plainly: BSK_KF3CT_TIMP2: BioMAP Diversity Plus: KF3CT Assay for TIMP metallopeptidase inhibitor 2 (TIMP2) Biomarker Activity (AID 2283071). Conditions: primary human keratinocytes with fibroblasts; actives raise or lower the signal. An outline of the steps:
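TIMP-2 measured by ELISA at 24 h in human keratinocyte/fibroblast primary co-cultures exposed to chemicals. Both increases and decreases were fitted against DMSO. Parallel cultures were stained with SRB for total protein as an overt-cytotoxicity check.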

Read-out in assay [9]: Transforming growth factor beta 1 (TGFb1), TGFB1 (gene 7040)
Put plainly: BSK_KF3CT_TGFb1: BioMAP Diversity Plus: KF3CT Assay for Transforming growth factor beta 1 (TGFb1) Biomarker Activity (AID 2283072). Conditions: primary human keratinocytes with fibroblasts; actives raise or lower the signal. An outline of the steps:
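ELISA quantifies TGF-b1 at 24 h post-dose in a primary human skin co-culture of keratinocytes and fibroblasts, with gain or loss judged against DMSO. Parallel SRB total-protein staining flags overt cytotoxicity.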

Read-out in assay [10]: Matrix Metallopeptidase 9 (MMP9), MMP9 (gene 4318)
Put plainly: BSK_KF3CT_MMP9: BioMAP Diversity Plus: KF3CT Assay for Matrix Metallopeptidase 9 (MMP9) Biomarker Activity (AID 2283074). The conditions noted are these: primary human keratinocytes with fibroblasts; actives raise or lower the signal. The gist of the method:
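ELISA read-out of MMP-9 at 24 h post-dosing in a co-culture of human skin keratinocytes and foreskin fibroblasts. Gain or loss of signal was fitted in both directions against DMSO.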

Read-out in assay [11]: urokinase plasminogen activator (uPA), PLAU (gene 5328)
Kind of assay: BSK_KF3CT_uPA: BioMAP Diversity Plus: KF3CT Assay for urokinase plasminogen activator (uPA) Biomarker Activity (AID 2283075). The conditions noted are these: primary human keratinocytes with fibroblasts; actives raise or lower the signal. An outline of the steps: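 Skin co-culture (keratinocytes + foreskin fibroblasts), human primary; 24 h post-dose; uPA by ELISA; gain/loss fit vs DMSO baseline.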

Read-out in a further assay: CD40, CD40 (gene 958)
Kind of assay: BSK_LPS_CD40: BioMAP Diversity Plus: LPS Assay for CD40 Biomarker Activity (AID 2283076). The conditions noted are these: primary human HUVEC with PBMC; actives raise or lower the signal. An outline of the steps: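 Using a multiplexed primary human co-culture (umbilical vein endothelium plus PBMC), CD40 was read by ELISA 24 h after dosing, with cytotoxicity tracked by sulforhodamine B staining of parallel cultures and activity fitted bidirectionally versus DMSO.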

Read-out in assay [12]: E-selectin (Homo sapiens) (UniProt P16581)
Put plainly: BSK_LPS_Eselectin: BioMAP Diversity Plus: LPS Assay for Eselectin Biomarker Activity (AID 2283077). The conditions noted are these: primary human HUVEC with PBMC; actives raise or lower the signal. An outline of the steps:
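Dose chemical onto LPS-driven HUVEC/PBMC co-culture; after 24 h, run ELISA for E-selectin; fit up- and down-going responses relative to DMSO control.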

Read-out in assay [13]: Interleukin-8 (IL8), CXCL8 (gene 3576)
Kind of assay: BSK_LPS_IL8: BioMAP Diversity Plus: LPS Assay for Interleukin-8 (IL8) Biomarker Activity (AID 2283078). The conditions noted are these: primary human HUVEC with PBMC; actives raise or lower the signal. An outline of the steps: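 In this LPS system, chemical-treated human umbilical vein endothelium/PBMC co-cultures were harvested at 24 h for IL-8 ELISA.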

Assay [14] is described as follows: BSK_LPS_SRB: Viability Assessment in the BioMAP Diversity Plus: LPS Assay (AID 2283079).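 Note: total protein by sulforhodamine B absorbance as a cytotoxicity measure; measured one day after compound addition.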 Conditions: primary human HUVEC with PBMC. The gist of the method:
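Cytotoxicity endpoint in human endothelial–PBMC co-culture: 24 h exposure, then SRB (0.1%) staining, 560 nm read.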

Read-out in assay [15]: Interleukin-1 alpha (IL1a), IL1A (gene 3552)
Kind of assay: BSK_LPS_IL1a: BioMAP Diversity Plus: LPS Assay for Interleukin-1 alpha (IL1a) Biomarker Activity (AID 2283080). The conditions noted are these: primary human HUVEC with PBMC; actives raise or lower the signal. An outline of the steps: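 Primary human HUVEC and PBMC co-culture stimulated with LPS is dosed and harvested at 24 h. Both increases and decreases in ELISA-measured IL-1a are scored relative to DMSO.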

Read-out in assay [16]: Monocyte Chemoattractant Protein-1 (MCP1), CCL2 (gene 6347)
Put plainly: BSK_LPS_MCP1: BioMAP Diversity Plus: LPS Assay for Monocyte Chemoattractant Protein-1 (MCP1) Biomarker Activity (AID 2283081). Conditions: primary human HUVEC with PBMC; actives raise or lower the signal. An outline of the steps:
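Values derive from bidirectional fitting against DMSO of ELISA-measured MCP-1 in a human primary endothelial and mononuclear cell co-culture, 24 h after chemical addition under LPS activation.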

A short description of assay [17]: BSK_KF3CT_SRB: Viability Assessment in the BioMAP Diversity Plus: KF3CT Assay (AID 2283069).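 Note: read 24 h after compound addition.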 Conditions: primary human keratinocytes with fibroblasts. The gist of the method: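 SRB read-out at 560 nm (0.1% stain, TCA-fixed cells) gauges overt cytotoxicity in a human skin keratinocyte–fibroblast co-culture 24 h post-dosing. Signal change was fitted bidirectionally relative to DMSO control.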

Read-out in assay [18]: C-C motif chemokine 2 (Homo sapiens) (UniProt P13500)
Put plainly: BSK_KF3CT_MCP1: BioMAP Diversity Plus: KF3CT Assay for Monocyte Chemoattractant Protein 1 (MCP1/CCL2) Biomarker Activity (AID 2283073). Conditions: primary human keratinocytes with fibroblasts; actives raise or lower the signal. An outline of the steps:
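Biomarker MCP-1 is measured by ELISA in primary human keratinocytes co-cultured with foreskin fibroblasts, 24 h after chemical treatment; DMSO serves as the negative control and activity baseline.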

Read-out in assay [19]: Matrix Metallopeptidase 1 (MMP1), MMP1 (gene 4312)
Kind of assay: BSK_hDFCGF_MMP1: BioMAP Diversity Plus: hDFCGF Assay for Matrix Metallopeptidase 1 (MMP1) Biomarker Activity (AID 2283064). Conditions: primary human foreskin fibroblasts; actives raise or lower the signal. The gist of the method:
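ELISA read-out of MMP1 from human foreskin fibroblasts (primary skin cells), 24 h post-dose. Gain or loss of signal was fitted bidirectionally versus DMSO negative control; cytotoxicity was checked by SRB in parallel cultures.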

The source made the active and inactive calls. Rule for the calls: active = hit-call score of the fitted dose curve at least 0.9, where 1 is the maximum; inactive = score below 0.9.

E-selectin (Homo sapiens), sequence (P16581 whole entry, looked up): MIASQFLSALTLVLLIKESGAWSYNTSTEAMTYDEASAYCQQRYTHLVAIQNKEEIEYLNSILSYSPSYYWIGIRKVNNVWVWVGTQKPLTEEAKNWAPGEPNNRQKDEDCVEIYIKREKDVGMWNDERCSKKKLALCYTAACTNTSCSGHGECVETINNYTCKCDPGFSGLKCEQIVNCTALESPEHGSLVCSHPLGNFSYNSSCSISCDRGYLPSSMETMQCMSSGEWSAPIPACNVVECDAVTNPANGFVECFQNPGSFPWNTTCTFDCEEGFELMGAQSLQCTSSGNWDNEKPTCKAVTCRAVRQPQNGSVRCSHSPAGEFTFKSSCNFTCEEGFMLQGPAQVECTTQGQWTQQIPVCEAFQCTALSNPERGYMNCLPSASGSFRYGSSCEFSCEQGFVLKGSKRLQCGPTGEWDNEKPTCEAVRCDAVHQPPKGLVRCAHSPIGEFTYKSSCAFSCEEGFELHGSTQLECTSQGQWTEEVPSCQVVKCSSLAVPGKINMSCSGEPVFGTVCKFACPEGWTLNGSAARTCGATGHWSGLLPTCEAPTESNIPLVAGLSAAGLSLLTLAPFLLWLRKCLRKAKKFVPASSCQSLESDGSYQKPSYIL

Consider `OCC(O)CO`, for which the result in assay [1], in assay [2], in assay [3], in assay [4], in [5] and in assay [6] was inactive. For the same compound, the outcome in [7] is “inactive”; in assay [8] it was “inactive”; in assay [9], “inactive”; in assay [10], “inactive”; in assay [11], “inactive”; with CD40, CD40 (gene 958) it was “inactive”. For the same compound, the result in assay [12], in assay [13], in assay [14], in assay [15] and in [16] was inactive.
As to `O=C1O[C@H]([C@H](O)CO)C(O)=C1O`, the outcome in assay [1], in assay [2], in assay [3], in assay [4], in [5] and in [6] was inactive. In addition, the result in assay [17], in assay [7], in [9], in assay [18], in assay [10] and in assay [11] was inactive. The outcome is “inactive” with CD40, CD40 (gene 958); “inactive” in assay [12]; “inactive” in assay [13]; “inactive” in [14]; “inactive” in [15]; “inactive” in assay [16].
Regarding `CC1=C(C)S(=O)(=O)CCS1(=O)=O`, the outcome in assay [1], in [2], in assay [3], in assay [4], in assay [5] and in [6] was inactive. Besides, the outcome in assay [17], in assay [7], in assay [8], in assay [9], in assay [18] and in [10] was inactive. For the same compound, the outcome in assay [11], in assay [12], in assay [15] and in assay [16] was inactive. In addition, the AC50 with CD40, CD40 (gene 958) is 4330 nM (active).
On to `CC(C)c1cccc(C(C)C)c1NC(=O)NS(=O)(=O)c1cc(C(C)(C)O)co1`, for which the result in assay [1], in [2], in assay [3], in [4], in [5] and in [6] was inactive. Also, the outcome was “inactive” in [7]; “inactive” in [9]; “inactive” in [10]; “inactive” in assay [11]; “inactive” with CD40, CD40 (gene 958); “inactive” in [15]. In addition, the outcome in [16] was inactive. The AC50 was 148 nM (active) in [12] and 152 nM (active) in assay [13].
Take `CCCC[C@H]1CN(CC2CCOCC2)C(=O)OC12CCN(C1(C)CCN(C(=O)c3c(C)ncnc3C)CC1)CC2`: the outcome in assay [1], in [19], in [3], in assay [4], in assay [5] and in assay [6] was inactive. The result in assay [17], in [7], in [9], in assay [18], in assay [10] and in assay [11] was inactive. Besides, the outcome with CD40, CD40 (gene 958) was “inactive”; in [12], “inactive”; in assay [14], “inactive”; in [15] it was “inactive”; in assay [16], “inactive”.
`O=C1NC(=O)C(c2ccccc2)(c2ccccc2)N1`: the result in [1], in assay [19], in assay [3], in assay [4], in assay [5] and in assay [6] was inactive. The outcome in [17], in assay [7], in [8], in assay [9], in assay [10] and in assay [11] was inactive. Moreover, the outcome is “inactive” with CD40, CD40 (gene 958); “inactive” in assay [12]; “inactive” in [14]; “inactive” in assay [15]; “inactive” in [16].
As for `COC(=O)CCC(=O)OC`, the result in assay [1], in assay [2], in assay [3], in [4], in assay [5] and in assay [6] was inactive. Moreover, the result in assay [17], in assay [7], in assay [8], in assay [9], in [10] and in assay [11] was inactive. The outcome was “inactive” with CD40, CD40 (gene 958); “inactive” in assay [12]; “inactive” in assay [15]; “inactive” in assay [16].
As for `CCCCCCCCCC[N+](C)(C)[O-]`, the result in [1], in [2], in [3], in assay [4], in [5] and in assay [6] was inactive. Further, the outcome in assay [17], in [7], in [9], in assay [18], in assay [10] and in assay [11] was inactive. Also, the outcome with CD40, CD40 (gene 958) is “inactive”; in assay [12], “inactive”; in assay [13], “inactive”; in assay [14] it was “inactive”; in assay [15], “inactive”; in assay [16], “inactive”.
